For some assays here: Potency and affinity values are given separately. Calls of active or inactive are those of the source. Unless noted, how the calls were made is not given here.
Tests used:
[1] = antimalarial activity against Dd2 strain (AID 2302;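 active means growth inhibition above 50% at the single 2 µM test dose, taken to imply half-maximal potency below 2 µM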;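 further: 0% = DMSO untreated growth and 100% = chloroquine plus artemisinin killed control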); conditions: P. falciparum Dd2 in RBCs, LDH growth readout, 72 h; at 2 µM; hits give high values
[2] = HepG2 cytotoxicity, primary screen, cytotoxicity control for P. falciparum antimalarial project, cell-based, ATP luminescence (AID 2303;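 active means inhibition above 50%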;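 further: 0% = DMSO wells and 100% = digitonin-killed cells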); conditions: HepG2 viability, 24-48 h, at 10 µM, hits give high values
[3] = biological target: L-lactate dehydrogenase (Plasmodium falciparum (isolate CDC / Honduras)) (UniProt Q27743); test: PfLDH activity inhibition – cell lysate, 3D7 strain, counter-screen for P. falciparum growth inhibition project (AID 2304);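 further: 0% = vehicle and 100% = reference inhibitor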; conditions: P. falciparum 3D7 crude extract, LDH APAD/NBT absorbance; at 2 µM; hits give high values
Sequence of L-lactate dehydrogenase (Plasmodium falciparum (isolate CDC / Honduras)) (Q27743 whole entry, looked up): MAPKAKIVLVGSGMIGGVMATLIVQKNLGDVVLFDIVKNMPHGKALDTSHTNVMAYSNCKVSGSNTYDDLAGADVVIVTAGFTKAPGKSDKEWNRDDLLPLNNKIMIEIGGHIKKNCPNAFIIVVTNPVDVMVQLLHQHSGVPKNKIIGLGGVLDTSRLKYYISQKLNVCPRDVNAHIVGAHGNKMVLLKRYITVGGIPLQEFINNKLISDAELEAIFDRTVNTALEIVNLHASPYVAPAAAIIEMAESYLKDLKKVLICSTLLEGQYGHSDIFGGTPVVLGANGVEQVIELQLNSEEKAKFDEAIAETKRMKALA

[4] = inhibition of 3D7 malaria parasite growth – strain 3D7 (AID 2306);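 further: 0% = DMSO wells and 100% = chloroquine plus artemisinin control wells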; conditions: P. falciparum 3D7 erythrocytic growth, LDH absorbance, 72 h; at 2 µM; hits give high values
[5] = biological target: Calcium-dependent protein kinase 1 (Plasmodium falciparum (isolate 3D7)) (UniProt P62344); test: PfCDPK1 kinase inhibitors, biochemical, TCAMS library (AID 1159585; cut-off not given, nearly all actives have IC50 up to about 0.98 µM;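 further: inhibitors leave more ATP so luminescence rises with inhibition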); conditions: recombinant PfCDPK1, Kinase-Glo ATP depletion luminescence
Sequence of Calcium-dependent protein kinase 1 (Plasmodium falciparum (isolate 3D7)) (P62344 whole entry, looked up): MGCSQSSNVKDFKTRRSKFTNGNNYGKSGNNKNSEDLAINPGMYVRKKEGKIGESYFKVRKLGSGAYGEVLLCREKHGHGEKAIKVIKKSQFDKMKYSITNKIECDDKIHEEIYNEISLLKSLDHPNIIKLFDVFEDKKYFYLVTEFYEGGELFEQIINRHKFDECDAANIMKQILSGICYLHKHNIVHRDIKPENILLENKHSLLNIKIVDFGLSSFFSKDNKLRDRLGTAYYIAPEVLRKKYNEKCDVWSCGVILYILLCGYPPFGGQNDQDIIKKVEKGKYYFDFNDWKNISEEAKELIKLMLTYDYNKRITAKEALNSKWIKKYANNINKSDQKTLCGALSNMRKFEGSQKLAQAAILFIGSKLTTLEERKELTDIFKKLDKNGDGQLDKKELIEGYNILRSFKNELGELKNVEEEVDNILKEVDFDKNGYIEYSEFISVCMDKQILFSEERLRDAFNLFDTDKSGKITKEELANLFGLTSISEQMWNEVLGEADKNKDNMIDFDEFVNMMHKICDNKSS

[6] = biological target: Plasmodium falciparum protein kinase 6 (PK6, PF3D7_1337100) (UniProt Q8IDW1); test: PfPK6 kinase inhibitors, biochemical, TCAMS library (AID 1159586); conditions: recombinant PfPK6, Kinase-Glo ATP depletion luminescence
Sequence of Plasmodium falciparum protein kinase 6 (PK6, PF3D7_1337100) (Q8IDW1 1-305): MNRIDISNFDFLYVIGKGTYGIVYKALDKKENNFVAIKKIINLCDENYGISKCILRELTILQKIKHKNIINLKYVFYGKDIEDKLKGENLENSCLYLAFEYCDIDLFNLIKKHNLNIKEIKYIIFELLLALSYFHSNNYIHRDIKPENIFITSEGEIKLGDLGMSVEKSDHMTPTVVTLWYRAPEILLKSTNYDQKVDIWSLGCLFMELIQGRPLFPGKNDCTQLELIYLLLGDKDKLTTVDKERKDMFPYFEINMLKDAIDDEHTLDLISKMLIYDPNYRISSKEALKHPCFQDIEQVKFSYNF

[7] = biological target: Protein kinase 7 (PK7), Plasmodium falciparum 3D7 (PF3D7_0213400) (UniProt Q7YTF7); test: inhibition of Plasmodium PK7 catalytic activity – biochemical, TCAMS antimalarial set, Kinase-Glo luminescence (AID 1159587); conditions: recombinant PfPK7, Kinase-Glo ATP depletion luminescence
Sequence of Protein kinase 7 (PK7), Plasmodium falciparum 3D7 (PF3D7_0213400) (Q7YTF7 1-343): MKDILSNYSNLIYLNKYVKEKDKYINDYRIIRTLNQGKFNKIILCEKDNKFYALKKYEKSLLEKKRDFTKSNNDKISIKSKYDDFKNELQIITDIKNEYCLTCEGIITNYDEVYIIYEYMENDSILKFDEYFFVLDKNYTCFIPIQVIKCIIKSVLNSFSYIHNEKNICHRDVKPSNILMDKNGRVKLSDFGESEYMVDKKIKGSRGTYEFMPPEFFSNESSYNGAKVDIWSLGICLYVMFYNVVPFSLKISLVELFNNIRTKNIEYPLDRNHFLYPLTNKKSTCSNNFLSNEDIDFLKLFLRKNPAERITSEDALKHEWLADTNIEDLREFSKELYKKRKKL

[8] = biological target: Calcium-dependent protein kinase 4 (Plasmodium falciparum (isolate 3D7)) (UniProt Q8IBS5); test: PfCDPK4 kinase inhibitors, biochemical, TCAMS library (AID 1159588; cut-off not given, nearly all actives have IC50 up to about 0.91 µM); conditions: recombinant PfCDPK4, Kinase-Glo ATP depletion luminescence
Sequence of Calcium-dependent protein kinase 4 (Plasmodium falciparum (isolate 3D7)) (Q8IBS5 whole entry, looked up): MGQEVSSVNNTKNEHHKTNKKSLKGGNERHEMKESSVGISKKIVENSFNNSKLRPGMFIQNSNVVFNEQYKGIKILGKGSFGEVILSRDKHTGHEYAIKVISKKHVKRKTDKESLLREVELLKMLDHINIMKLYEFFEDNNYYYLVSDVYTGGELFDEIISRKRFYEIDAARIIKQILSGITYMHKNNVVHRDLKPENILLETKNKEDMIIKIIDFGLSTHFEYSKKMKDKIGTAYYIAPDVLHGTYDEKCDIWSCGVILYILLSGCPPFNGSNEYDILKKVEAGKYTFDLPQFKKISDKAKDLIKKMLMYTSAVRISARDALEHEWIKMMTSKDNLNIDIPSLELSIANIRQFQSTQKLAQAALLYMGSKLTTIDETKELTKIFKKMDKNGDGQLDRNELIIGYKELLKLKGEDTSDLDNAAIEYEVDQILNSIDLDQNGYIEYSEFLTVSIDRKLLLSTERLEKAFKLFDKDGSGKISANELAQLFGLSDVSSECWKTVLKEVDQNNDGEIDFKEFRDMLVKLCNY

Clc1ccc2c(NN=Cc3cccs3)ccnc2c1
inactive: inhibition [2] -4% | inhibition [3] 2% | outcome [5] | outcome [6] | outcome [7] | outcome [8]
active: growth inhibition [1] 96% | growth inhibition [4] 100%

CCCn1c(=N)c(C(=O)NCCc2ccccc2)cc2c(=O)n3cccc(C)c3nc21
inactive: inhibition [2] 8% | inhibition [3] 2% | outcome [5] | outcome [6] | outcome [7] | outcome [8]
active: growth inhibition [1] 64% | growth inhibition [4] 100%

COc1ccc(CN2CCC(NCc3cccc(C(F)(F)F)c3)CC2)cc1
active: growth inhibition [4] 99%
inactive: growth inhibition [1] 8% | inhibition [2] 6% | inhibition [3] 0% | outcome [5] | outcome [6] | outcome [7] | outcome [8]

Cc1cccc(OCC2CCN(c3ncc(C(=O)NC4CC4)cc3Cl)CC2)c1
inactive: inhibition [2] -4% | inhibition [3] -2% | outcome [5] | outcome [6] | outcome [7] | outcome [8]
active: growth inhibition [1] 78% | growth inhibition [4] 90%

CCOc1ccc(C(=O)N2CCOC(CCN3CCC4(CCc5ccccc54)CC3)(c3ccc(Cl)c(Cl)c3)C2)cc1 (stereo not given)
active: growth inhibition [4] 81%
inactive: growth inhibition [1] 25% | inhibition [2] 25% | inhibition [3] 1% | outcome [5] | outcome [6] | outcome [7] | outcome [8]

Cn1nc(-c2ccc(NC(=O)Nc3cc(C(F)(F)F)ccc3F)cc2)c2cnc(NCCCCN3CCCC3)nc21
active: growth inhibition [1] 74% | inhibition [2] 88% | growth inhibition [4] 98%
inactive: inhibition [3] -3% | outcome [5] | outcome [6] | outcome [7] | outcome [8]

C[C@@H]1CN(c2cnn(Cc3cccc(NC(=O)Nc4ccc(-c5ccccc5)cc4)c3)c(=O)c2Cl)C[C@H](C)N1
inactive: inhibition [2] 6% | inhibition [3] 1% | outcome [5] | outcome [6] | outcome [7] | outcome [8]
active: growth inhibition [1] 67% | growth inhibition [4] 101%

CN1C(C)(C)CC(NC(=O)c2ccc(-c3nc4cc(Cl)c(Cl)cc4[nH]3)cc2)CC1(C)C
inactive: inhibition [2] 8% | inhibition [3] 4% | outcome [5] | outcome [6] | outcome [7] | outcome [8]
active: growth inhibition [1] 97% | growth inhibition [4] 98%

Cc1ccc2nc(C)cc(NN=Cc3cccc(Cl)c3)c2c1
inactive: inhibition [2] 12% | inhibition [3] 2% | outcome [5] | outcome [6] | outcome [7] | outcome [8]
active: growth inhibition [1] 98% | growth inhibition [4] 102%

CCCN1CCN(c2cc(NCC)c3c4c(onc24)-c2ccccc2C3=O)CC1
inactive: growth inhibition [1] 11% | inhibition [2] 4% | inhibition [3] 6% | outcome [5] | outcome [6] | outcome [7] | outcome [8]
active: growth inhibition [4] 96%

O=C(Nc1ccc2c(c1)OCO2)c1cc(-c2cccnc2)cnc1NCc1ccc2c(c1)OCO2
inactive: growth inhibition [1] 1% | inhibition [2] 2% | inhibition [3] 2% | outcome [5] | outcome [6] | outcome [7] | outcome [8]
active: growth inhibition [4] 87%

Oc1c(Br)cc2oc3c(c2c1CNCc1ccccc1)CCCC3
active: growth inhibition [1] 74% | growth inhibition [4] 99%
inactive: inhibition [2] -19% | inhibition [3] 0% | outcome [5] | outcome [6] | outcome [7] | outcome [8]

Cc1nc(N)nc(N)c1OCCCCOc1ccccc1
inactive: growth inhibition [1] 4% | inhibition [3] -1% | outcome [5] | outcome [6] | outcome [7] | outcome [8]
active: inhibition [2] 62% | growth inhibition [4] 94%

CC(CN(C)C)Oc1ccc2[nH]c(-c3cccc(OCc4ccccc4)c3)nc2c1C#N (stereo not given)
inactive: inhibition [3] -2% | outcome [5] | outcome [6] | outcome [7] | outcome [8]
active: growth inhibition [1] 94% | inhibition [2] 57% | growth inhibition [4] 101%

COc1ccc(CCNCCCCCCNCCc2ccc(Cl)cc2)c(Cl)c1OC
inactive: growth inhibition [1] 4% | inhibition [3] 5% | outcome [5] | outcome [6] | outcome [7] | outcome [8]
active: inhibition [2] 88% | growth inhibition [4] 101%

c1cc(CN2CCN(c3ccncc3)CC2)cc(-c2ccc(-c3nc4ccccc4[nH]3)cc2)c1
inactive: inhibition [3] -11% | outcome [5] | outcome [6] | outcome [7] | outcome [8]
active: growth inhibition [1] 100% | inhibition [2] 60% | growth inhibition [4] 100%

CN(C)c1ccc(C=C2SC(=N)N(c3nccs3)C2=O)cc1
inactive: inhibition [2] 38% | inhibition [3] 2% | outcome [5] | outcome [6] | outcome [7] | outcome [8]
active: growth inhibition [1] 50% | growth inhibition [4] 97%

COc1ccc(-c2nonc2NC(=O)c2ccc(C(C)(C)C)cc2)cc1OC
inactive: inhibition [2] -3% | inhibition [3] -2% | outcome [5] | outcome [6] | outcome [7] | outcome [8]
active: growth inhibition [1] 73% | growth inhibition [4] 99%

CC(=O)c1c(Nc2c(C)cc(C)cc2C)oc(C)cc1=O
inactive: inhibition [2] 7% | inhibition [3] 7% | outcome [5] | outcome [6] | outcome [7] | outcome [8]
active: growth inhibition [1] 83% | growth inhibition [4] 95%

CC(C)c1ccc(NC(=O)NCC2CCCN(CCCCCNC(=O)/C=C/c3ccc(Cl)c(Cl)c3)C2)cc1 (stereo not given)
inactive: growth inhibition [1] 6% | inhibition [3] -13% | outcome [5] | outcome [6] | outcome [7] | outcome [8]
active: inhibition [2] 87% | growth inhibition [4] 98%

Oc1ccc(CN2CC[C@@H](N3CCN(CCc4ccccc4)CC3)[C@H](O)C2)cc1Cl
active: growth inhibition [1] 77% | growth inhibition [4] 100%
inactive: inhibition [2] 0% | inhibition [3] 2% | outcome [5] | outcome [6] | outcome [7] | outcome [8]

CC(C)COc1ccc(Cl)cc1Cc1nc(-c2nc3ccc(CN4CCN(C)CC4)cc3[nH]2)co1
inactive: inhibition [2] 5% | inhibition [3] 7% | outcome [5] | outcome [6] | outcome [7] | outcome [8]
active: growth inhibition [1] 57% | growth inhibition [4] 101%

COc1cc(OC)cc(C(=O)Nc2nc(-c3ccccn3)cs2)c1
inactive: inhibition [2] 47% | inhibition [3] 1% | outcome [5] | outcome [6] | outcome [7] | outcome [8]
active: growth inhibition [1] 72% | growth inhibition [4] 97%

COc1ccc(CNC(=O)c2cnc3c(O)cccc3c2Nc2cccc(NC(=O)c3ccc(Cl)c(Cl)c3)c2)cc1
active: growth inhibition [1] 89% | inhibition [2] 54% | growth inhibition [4] 96%
inactive: inhibition [3] 4% | outcome [5] | outcome [6] | outcome [7] | outcome [8]

CNC(=O)c1cnc(Nc2ccc(N3CCN(C)CC3)cc2)nc1Nc1cccc(OC(C)C)c1
active: growth inhibition [1] 102% | growth inhibition [4] 100%
inactive: inhibition [2] 16% | inhibition [3] 4% | outcome [5] | outcome [6] | outcome [7] | outcome [8]

CCOc1cc(C(=O)Nc2cccnc2)cc(Br)c1OCCC(C)C
inactive: inhibition [2] 4% | inhibition [3] 1% | outcome [5] | outcome [6] | outcome [7] | outcome [8]
active: growth inhibition [1] 51% | growth inhibition [4] 88%

CC(=O)c1cccc(NC(=O)C2c3ccccc3C(=O)N(CC(C)C)C2c2cccs2)c1 (stereo not given)
inactive: inhibition [2] 11% | inhibition [3] -2% | outcome [5] | outcome [6] | outcome [7] | outcome [8]
active: growth inhibition [1] 100% | growth inhibition [4] 100%

O=C(CCNc1ccnc(NCC2CCCCC2)n1)Nc1ccccc1
inactive: growth inhibition [1] 48% | inhibition [3] -3% | outcome [5] | outcome [6] | outcome [7] | outcome [8]
active: inhibition [2] 55% | growth inhibition [4] 95%

COc1ccc(N2CCN(C(CNC(=O)C3CCCCC3)c3ccc4c(c3)OCO4)CC2)cc1 (stereo not given)
inactive: inhibition [2] 1% | inhibition [3] -1% | outcome [5] | outcome [6] | outcome [7] | outcome [8]
active: growth inhibition [1] 83% | growth inhibition [4] 92%

CCCN(CCC)C(=O)c1cc(C(=O)N[C@@H](Cc2ccccc2)[C@H](O)CNC(C)(C)c2cccc(OC)c2)cc(N2CCCCS2(=O)=O)c1
active: growth inhibition [1] 74% | growth inhibition [4] 99%
inactive: inhibition [2] 16% | inhibition [3] -3% | outcome [5] | outcome [6] | outcome [7] | outcome [8]

CC(C)(C)c1ccc(C(=O)NC2CCC(CCN3CCc4ccc(S(C)(=O)=O)cc4CC3)CC2)cc1C(F)(F)F (stereo not given)
active: inhibition [2] 54% | growth inhibition [4] 88%
inactive: growth inhibition [1] 11% | inhibition [3] -8% | outcome [5] | outcome [6] | outcome [7] | outcome [8]

Cc1nc(-c2ccc3c(c2)CCN(CCC2CCC(NC(=O)c4cc5cccc(Cl)c5[nH]4)CC2)CC3)no1 (stereo not given)
active: growth inhibition [4] 100%
inactive: growth inhibition [1] 46% | inhibition [2] 36% | inhibition [3] 2% | outcome [5] | outcome [6] | outcome [7] | outcome [8]

COc1ccc2ncc(Cl)c(NCC3(O)CCC(NCc4ccc5c(n4)NC(=O)CS5)CC3)c2n1 (stereo not given)
active: growth inhibition [4] 96%
inactive: growth inhibition [1] 31% | inhibition [2] 39% | inhibition [3] -3% | outcome [5] | outcome [6] | outcome [7] | outcome [8]

O=C(Nc1cccnc1)c1cn(-c2ccccc2)nc1-c1cccs1
active: growth inhibition [1] 61% | growth inhibition [4] 99%
inactive: inhibition [2] 3% | inhibition [3] -3% | outcome [5] | outcome [6] | outcome [7] | outcome [8]

CCCCCC1c2[nH]c3ccccc3c2CCN1C(=O)OCc1ccccc1 (stereo not given)
inactive: inhibition [2] 3% | inhibition [3] -3% | outcome [5] | outcome [6] | outcome [7] | outcome [8]
active: growth inhibition [1] 68% | growth inhibition [4] 93%

O=C(NCC1CCC1)c1cnc(Nc2cccc(Cl)c2)nc1N1CCC1
inactive: inhibition [2] 21% | inhibition [3] 2% | outcome [5] | outcome [6] | outcome [7] | outcome [8]
active: growth inhibition [1] 75% | growth inhibition [4] 98%

CCC(CC)n1c(C)cc2c3c(N)nc(N)nc3ccc21
inactive: inhibition [3] 1% | outcome [5] | outcome [6] | outcome [7] | outcome [8]
active: growth inhibition [1] 95% | inhibition [2] 61% | growth inhibition [4] 95%

CCCCNC(=O)C(C)NC(=O)c1ccc(O)c(-c2ccc(Cl)c(Cl)c2)c1 (stereo not given)
active: growth inhibition [4] 98%
inactive: growth inhibition [1] 8% | inhibition [2] -5% | inhibition [3] 2% | outcome [5] | outcome [6] | outcome [7] | outcome [8]

Cc1ncsc1CCN1C(=O)CC2(C1=O)C(=O)N(Cc1ccccc1)c1ccc(Cl)cc12 (stereo not given)
active: growth inhibition [4] 86%
inactive: growth inhibition [1] 46% | inhibition [2] 0% | inhibition [3] 1% | outcome [5] | outcome [6] | outcome [7] | outcome [8]

CCOc1ccc(-c2nonc2NC(=O)c2cccc(Cl)c2)cc1OCC
active: growth inhibition [1] 99% | growth inhibition [4] 100%
inactive: inhibition [2] -5% | inhibition [3] -8% | outcome [5] | outcome [6] | outcome [7] | outcome [8]
